Out of some 340,000 compounds screened, about 6,200 (1.8%) were called active. A call without a number means that no potency is given here. Roughly 10% stayed inconclusive and do not appear here. This is one part of a sample in which actives are shown more often than they occur. Unmarked numbers belong to inactive results. Calls follow the shape of the dose curve; as a rule, active = well fitted activation curve with a large enough effect; inconclusive = small, poorly fitted or top-dose-only effect; inactive = no such curve, though single readings can be large or run the other way.
Assay: A quantitative high throughput screen for small molecules that induce DNA re-replication in SW480 colon adenocarcinoma cells. Also: nearly all actives have a fitted effect of over 55% in size.
Conditions: Hoechst DNA content imaging, 48 h; series mostly up to 46.1 µM
Procedure, shortened: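 Per well, 250 cells were exposed to pinned compound for 48 hr. Nuclear DNA was visualised with Hoechst (40 min, 37 C) and total object intensity recorded by fluorescence scanning.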
Potency is read from the fitted curve at half-maximal effect.

Structure (SMILES) | Potency
CCOc1ccc2nc(Nc3nc4ccc(NC(C)=O)cc4s3)sc2c1 | 18.4 µM (active)
O=[N+]([O-])c1ccccc1/C=C/CN1CCC(O)CC1 | inactive
Cc1noc(C)c1NC(=O)Nc1cccc2c1O[C@H](CN(C)S(=O)(=O)c1c(C)noc1C)[C@@H](C)CN([C@H](C)CO)C2=O | inactive
O=C(c1cccc(S(=O)(=O)N2CCCCCC2)c1)N1CCN(Cc2ccccc2)CC1 | inactive
COc1cc(/C=N/NC(=O)c2cc(-c3ccccc3C)nc3ccccc23)cc(OC)c1O | inactive
CC(OC(=O)c1c(F)cccc1F)C(=O)NCCC1=CCCCC1 (stereo not drawn) | inactive
C=CC[C@H](CC(=O)OC(C)(C)C)C(=O)OC[C@H]1CCCN1C(=O)[C@H](CC=C)CC(=O)N(CCO)Cc1ccccc1 | inactive
C=CCn1c(C)cc(C2=NNC(=NCC)SC2)c1C | inactive
COc1ccc(NC(=O)/C(N=Nc2cccc(S(=O)(=O)Nc3ccc(SC(F)F)cc3)c2)=C(\C)O)cc1 | inactive
Cc1noc(C)c1NC(=O)Nc1cccc2c1O[C@H](CN(C)C(=O)Nc1ccccc1)[C@@H](C)CN([C@H](C)CO)C2=O | inactive
CC12CCC(C(=O)N(NC(=O)c3ccccc3O)C1=O)C2(C)C (stereo not drawn) | 20.6 µM (active)
S=c1[nH]c(-c2cccs2)cn1-c1ccccc1 | inactive
CCCCCCCCCCOC(=O)Cn1c(COc2cccc(OC)c2)[n+](C)c2ccccc21 | inactive
O=C1N[C@@H](c2ccccc2)COC(=O)[C@H](Cc2ccc(F)cc2)C/C=C\C[C@@H]1CC(=O)N(CCO)Cc1ccccc1 | inactive
CCC1=Nc2cc(C(=O)NCCCN3CCOCC3)ccc2Sc2ccc(Br)cc21 | inactive
COc1cccc(NC(=O)CN(C)CC(=O)c2c(N)n(Cc3ccccc3)c(=O)n(C)c2=O)c1 | inactive
CC1(C)C[C@H]2C3=CCC4[C@@]5(C)CC[C@H](O)[C@](C)(CO)C5CC[C@@]4(C)[C@]3(C)C[C@@H](O)[C@@]2(CO)[C@@H](O)[C@@H]1O (stereo partly drawn) | inactive
Oc1ccc(N=Cc2sc3ccccc3c2Cl)cc1 | 9.2 µM (active)
COc1ccc(S(=O)(=O)N(C)C[C@H]2Oc3c(NC(=O)Nc4ccc5c(c4)OCO5)cccc3C(=O)N([C@H](C)CO)C[C@@H]2C)cc1 | inactive
Cc1ccc(S(=O)(=O)N2CCN(C(=O)COC(=O)/C=C/c3cccc(Cl)c3)CC2)c(C)c1 | inactive
CC1(C(=O)N/N=C/c2cc3c(cc2Br)OCO3)CC1(Br)Br (stereo not drawn) | inactive
Cc1cccc(NC(=O)c2ccc(S(=O)(=O)N(C)c3ccccc3)cc2)n1 | inactive
C[C@H]1CN([C@@H](C)CO)C(=O)Cc2cc(NS(C)(=O)=O)ccc2O[C@@H]1CN(C)CC1CC1 | inactive
O=C(CC1NCCNC1=O)Nc1ccc(Oc2ccccc2)cc1 (stereo not drawn) | inactive

Structure (SMILES) | Potency
CNN/C(N=Cc1ccc([N+](=O)[O-])s1)=N\S(=O)(=O)c1cc(C)c(Cl)cc1SCc1ccccc1 | inactive
CC(C)c1nc2ccc(C(=O)O)cc2[nH]1 | inactive
CCOC(=O)c1ccc(NC(=O)c2cccnc2)cc1 | inactive
O=C(O)c1ccc(NC(=O)C2CCCCC2)cc1 | inactive
CCn1nc(C(=O)NNS(=O)(=O)c2cc(/C=C/C(=O)O)cc(OC)c2OC)c2ccccc2c1=O | inactive
O=C(NNC(=O)c1ccc(Cl)nc1)c1ccc(Br)cc1 | inactive
COc1ccc(Nc2cc(C)nc(-n3nc(C)cc3C)n2)cc1 | 7.31 µM (active)
Cc1ccc(/C=N/NC(=O)c2sccc2OCc2ccc(F)cc2)cc1 | 16.4 µM (active)
O=C(Nc1cccc(S(=O)(=O)N2CCCCC2)c1)c1cncc(Br)c1 | inactive
Cc1ccccc1C1CC(c2cccs2)=NN1S(C)(=O)=O (stereo not drawn) | inactive
CN(C(=O)c1cccc(NC(=O)Cc2ccc([N+](=O)[O-])cc2)c1)C1CCC1 | inactive
CCOc1ccccc1NC(=O)Cn1nnc(C(=O)NCc2cccs2)c1N | 0.146 µM (active)
OCCN1CCN(CCO)C1=S | inactive
Cc1cccn2c(=O)c3cc(C#N)c(=O)n(CCCN4CCOCC4)c3nc12 | inactive
Cc1ccc(O)c(CNc2nc3ccccc3[nH]2)c1 | inactive
COc1ccc(-c2cn(-c3ccc(OC)cc3)c(=S)[nH]2)cc1 | inactive
Cc1c(C(=O)Nc2ccccn2)oc2ccc(Br)cc12 | inactive
COc1ccc2sc(-c3ccc(S(C)(=O)=O)cc3)c(-c3ccc(C(N)=O)cc3)c2c1 | inactive
CCCCNS(=O)(=O)CCNCc1ccccc1OC | inactive
CC(=O)/C(=N\Nc1ccc(Cl)cc1Cl)Sc1cccc2cccnc12 | 6.51 µM (active)
COC(=O)COc1cccc2c(=O)n(CC(=O)NCc3ccccc3)ccc12 | 2.59 µM (active)
Oc1ccc(Br)cc1/C=N/Nc1ccccn1 | 9.2 µM (active)
COc1ccc(Nc2oc(-c3ccccc3Cl)nc2C#N)cc1 | 10.3 µM (active)
OCC(O)C1OCOC(C(O)CO)C1O (stereo not drawn) | inactive
